# System: Vero E6 infected with SARS-CoV-2
# Experiment: morphology score (similarity to uninfected cells); higher = more like uninfected cells
# Settings: 24 h
row,SMILES,morphology score
1,Cc1cccc(C)c1NC(=O)/N=C1\CCCN1C [xilobam] (10 µM),0.132
2,CN(C)CCCO[C@@H]1[C@H]2OC(C)(C)O[C@H]2O[C@@H]1[C@H](O)CO [amiprilose] (10 µM),-0.0292
3,CO[C@@H]1[C@H](N(C)C(=O)c2ccccc2)C[C@H]2O[C@]1(C)n1c3ccccc3c3c4c(c5c6ccccc6n2c5c31)C(=O)NC4 [midostaurin] (10 µM),-0.108
4,CN(C)c1ccc(C(=C2C=CC(=[N+](C)C)C=C2)c2ccc(N(C)C)cc2)cc1 [crystal-violet] (10 µM),-0.0788
5,COc1cc(C(=O)NCc2ccc(OCCN(C)C)cc2)cc(OC)c1OC [trimethobenzamide] (10 µM),0.00196
6,O=C(CCCCCCCC(=O)NCCO)NCCO [adelmidrol] (10 µM),-0.0406
7,NCC1OC(C23CC4CC(CC(C4)C2)C3)Cc2c1ccc(O)c2O (configuration not stated) (0.833333 µM),-0.0685

# System: Vero E6 infected with SARS-CoV-2
# Experiment: SARS-CoV-2 infection rate relative to infected DMSO; higher = more infection, active = 60 or less
# Settings: 24 h
row,SMILES,SARS-CoV-2 infection rate
1,O=C1C=CC[C@@H]2[C@H]3CCCN4CCC[C@@H](CN12)[C@@H]34 [sophocarpine] (10 µM),112% (inactive)
2,CCCCNc1ncc(-c2ccc(CN3CCOCC3)cn2)c(N[C@H]2CC[C@H](O)CC2)n1 (10 µM),113% (inactive)
3,OC[C@H]1O[C@@H](O[C@@H]2[C@H](O)[C@@H](O)[C@H](O[C@H]3[C@H](O)[C@@H](O)C(O)O[C@@H]3CO)O[C@@H]2CO)[C@H](O)[C@@H](O)[C@H]1O (some centres not stated) [4-galactosyllactose] (10 µM),114% (inactive)
4,CN(CCCN1c2ccccc2CCc2ccccc21)CC(=O)c1ccc(Cl)cc1 [lofepramine] (10 µM),114% (inactive)
5,COC1(C2=NCCN2)COc2ccccc2O1 (configuration not stated) (10 µM),92.5% (inactive)
6,CCCN1CCCC(c2cccc(O)c2)C1 (stereo in doubt) [preclamol] (10 µM),114% (inactive)
7,N=C(N)SCCc1ccc(OCc2ccc([N+](=O)[O-])cc2)cc1 (10 µM),85.5% (inactive)
8,COCCCN1CCC(NC(=O)c2cc(Cl)c(N)c3c2OCC3)CC1 [prucalopride] (10 µM),109% (inactive)
9,CN1C/C=C/CCOc2cccc(c2)-c2ccnc(n2)Nc2cccc(c2)C1 (10 µM),104% (inactive)
10,O=C1[C@H]2CCCC[C@H]2C(=O)N1CCCCN1CCN(c2nsc3ccccc23)CC1 [perospirone] (10 µM),115% (inactive)
11,NS(=O)(=O)NCc1csc2ccccc12 (10 µM),87.5% (inactive)
12,Cc1cc(CC(=O)O)n(C)c1C(=O)c1ccc(Cl)cc1 [zomepirac] (10 µM),104% (inactive)
13,Cc1sc2c(c1C)C(c1ccc(Cl)cc1)=N[C@@H](CC(=O)Nc1ccc(O)cc1)c1nnc(C)n1-2 (10 µM),114% (inactive)
14,Nc1ccc(-c2nc3ccc(-c4nc5ccc(N)cc5[nH]4)cc3[nH]2)cc1 (10 µM),108% (inactive)
15,Cc1c(C(=O)NN2CCCCC2)nn(-c2ccc(Cl)cc2Cl)c1-c1ccc(Cl)cc1 [rimonabant] (10 µM),110% (inactive)
16,O=C(c1ccc(F)cc1)C1CCN(CCCCc2ccccc2)CC1 [4-(4-fluorobenzoyl)-1-(4-phenylbutyl)-piperidine] (10 µM),110% (inactive)
17,Cc1[nH]c(/C=C2\C(=O)Nc3ccc(S(=O)(=O)N(C)c4cccc(Cl)c4)cc32)c(C)c1C(=O)N1CCN(C)CC1 (10 µM),104% (inactive)
18,NC(=O)c1cccc(N)c1 [3-amino-benzamide] (10 µM),102% (inactive)
19,CCCCC(=O)OCC(=O)[C@]1(O)Cc2c(O)c3c(c(O)c2[C@@H](O[C@H]2C[C@H](NC(=O)C(F)(F)F)[C@H](O)[C@H](C)O2)C1)C(=O)c1c(OC)cccc1C3=O [valrubicin] (0.833333 µM),97% (inactive)
20,N=C(N)NC(=O)c1cnccn1 [pyrazinoylguanidine] (10 µM),108% (inactive)

row,SMILES,SARS-CoV-2 infection rate
1,C[C@@H](O[C@H]1OCCN(Cc2nn(P(=O)(O)O)c(=O)[nH]2)[C@H]1c1ccc(F)cc1)c1cc(C(F)(F)F)cc(C(F)(F)F)c1 [fosaprepitant-dimeglumine] (10 µM),112% (inactive)
2,O=C1COc2c(CCNCCN(C(=O)CCNCCc3ccc(Cl)c(Cl)c3)C3CCCCC3)ccc(O)c2N1 (10 µM),100% (inactive)
3,Nc1n[n+]([O-])c2ccccc2[n+]1[O-] [tirapazamine] (10 µM),99.5% (inactive)
4,CNC(=O)CN1CCC(Oc2cc3c(Nc4cccc(Cl)c4F)ncnc3cc2OC)CC1 (0.833333 µM),107% (inactive)
5,O=C(O)c1cccnc1C(=O)O [quinolinic-acid] (10 µM),108% (inactive)
6,CCCCOc1ccc(OCCCN2CCOCC2)cc1 [pramoxine] (10 µM),106% (inactive)
7,Cc1cc2c(F)c(Oc3ncnn4cc(OC[C@@H](C)OC(=O)[C@H](C)N)c(C)c34)ccc2[nH]1 [brivanib-alaninate] (10 µM),106% (inactive)
8,CN(C)CCCOc1nn(Cc2ccccc2)c2ccccc12 [benzydamine] (10 µM),70.5% (inactive)
9,CNc1nc(NCc2ccc(NS(C)(=O)=O)cc2Cl)cc(-c2ccccn2)n1 (10 µM),97.5% (inactive)
10,CC1(C)S[C@@H]2[C@H](NC(=O)[C@H](N)c3ccccc3)C(=O)N2[C@H]1C(=O)O [ampicillin] (10 µM),102% (inactive)
11,OC(CCCN1CCN(c2ncc(F)cn2)CC1)c1ccc(F)cc1 (configuration not stated) (10 µM),108% (inactive)
12,Sc1nc2ccccc2s1 [benzo[d]thiazole-2(3H)-thione] (10 µM),104% (inactive)
13,CC(C)N(CC[C@H](c1ccccc1)c1cc(CO)ccc1O)C(C)C [5-hydroxymethyl-tolterodine] (10 µM),94.5% (inactive)
14,Cc1cccc(C)c1NC(=O)/N=C1\CCCN1C [xilobam] (10 µM),102% (inactive)
15,CN(C)CCCO[C@@H]1[C@H]2OC(C)(C)O[C@H]2O[C@@H]1[C@H](O)CO [amiprilose] (10 µM),104% (inactive)
16,CO[C@@H]1[C@H](N(C)C(=O)c2ccccc2)C[C@H]2O[C@]1(C)n1c3ccccc3c3c4c(c5c6ccccc6n2c5c31)C(=O)NC4 [midostaurin] (10 µM),110% (inactive)
17,CN(C)c1ccc(C(=C2C=CC(=[N+](C)C)C=C2)c2ccc(N(C)C)cc2)cc1 [crystal-violet] (10 µM),114% (inactive)
18,COc1cc(C(=O)NCc2ccc(OCCN(C)C)cc2)cc(OC)c1OC [trimethobenzamide] (10 µM),110% (inactive)
19,O=C(CCCCCCCC(=O)NCCO)NCCO [adelmidrol] (10 µM),105% (inactive)
20,NCC1OC(C23CC4CC(CC(C4)C2)C3)Cc2c1ccc(O)c2O (configuration not stated) (0.833333 µM),115% (inactive)

# From the supplement of paper PMC13380429
